Reference: PubChem BioAssay (NCATS)
Records with an inconclusive call do not appear. Entries that show only a call come without a potency. Active and inactive are the calls of the source. Unless noted, the call rests on the fitted dose curve; in most records, active means well fitted curve in the direction sought with a large enough effect; inconclusive means small, poorly fitted or top-dose-only effect, or another doubt; inactive means no such curve, though single readings can be large; an effect the other way counts as inactive or inconclusive.

What was measured:
[1] = biological target: DNA repair nuclease/redox regulator APEX1 (Homo sapiens) (UniProt P27695); assay: qHTS Validation Assay for Inhibitors of the Human Apurinic/apyrimidinic Endonuclease 1 (APE1) (AID 1705;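 further: TAMRA fluorescence gain over two minutes as APE1 cuts a quenched THF abasic duplex; series mostly up to about 57 µM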)
Outline: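 Human APE1 was preincubated with compound for 15 min at room temperature, then 50 nM (final) THF-abasic double-stranded DNA substrate bearing 5'-TAMRA and 3'-BHQ-2 was added. Incision-driven fluorescence rise (ex 525/em 598 nm) was read kinetically.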

[2] = Counterscreen for APE1 Inhibitors: Fluorescent Dye Displacement Validation Assay (AID 1707)
Outline: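 Endpoint fluorescence read at 480 nm excitation / 540 nm emission; DNA-binding compounds lower signal by displacing 250 nM Thiazole Orange from 50 nM dsDNA containing a tetrahydrofuran abasic site, Tris-HCl pH7.5 buffer with NaCl and MgCl2.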

[3] = biological target: Endonuclease 4 (Escherichia coli (strain K12)) (UniProt P0A6C1); assay: Counterscreen for APE1 Inhibitors: qHTS Validation Assay for Inhibitors of Endonuclease IV (AID 1708)
Outline: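 Measured as reaction progress, the fluorescence gain between first and third kinetic reads after adding 50 nM TAMRA/BHQ-2 THF duplex to 2 nM enzyme preincubated 15 min with compound; 2 mM MgCl2, pH 7.5.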

[4] = qHTS for differential inhibitors of proliferation of Plasmodium falciparum line 7G8 (AID 1815);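 further: parasite growth measured after three days of incubation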; further: potency means the concentration at half of the fitted maximal effect
[5] = qHTS for differential inhibitors of proliferation of Plasmodium falciparum line GB4 (AID 1816); conditions: Potency: Plasmodium falciparum GB4 proliferation inhibition;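 further: parasite growth measured after 72 h incubation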; further: potency means the concentration at half of the fitted maximal effect
[6] = qHTS for differential inhibitors of proliferation of Plasmodium falciparum line 3D7 (AID 1876); further: potency means the concentration at half of the fitted maximal effect
[7] = qHTS for differential inhibitors of proliferation of Plasmodium falciparum line D10 (AID 1877);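 further: parasites grown with compound for 72 h before DNA staining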; further: potency means the concentration at half of the fitted maximal effect
[8] = qHTS for differential inhibitors of proliferation of Plasmodium falciparum line Dd2 (AID 1882); conditions: Potency: Plasmodium falciparum Dd2 proliferation inhibition; further: nearly all actives have a fitted effect of over 65% in size; further: potency means the concentration at half of the fitted maximal effect
Outline: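 RBC culture, 0.3% parasitemia / 2.5% Hct final; cpd added by pin tool in DMSO; 72 h, 37 C, 5% CO2; lysis buffer + SYBR Green I, o/n RT dark; FI 485/535; norm. to artemisinin 0.29 uM and DMSO.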

[9] = qHTS for differential inhibitors of proliferation of Plasmodium falciparum line W2 (AID 1883); conditions: Potency: Plasmodium falciparum W2 proliferation inhibition;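 further: parasites grown with compound for 72 h before lysis and staining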; further: potency means the concentration at half of the fitted maximal effect
[10] = qHTS for differential inhibitors of proliferation of Plasmodium falciparum line HB3 (AID 1886); conditions: Potency: Plasmodium falciparum HB3 proliferation inhibition;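 further: parasites grown with compound for 72 h before SYBR Green readout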; further: potency means the concentration at half of the fitted maximal effect
[11] = qHTS Assay for Identification of Small Molecule Inducers of Hypoxia Response (AID 2120; active means well fitted curve in the direction sought with a large enough effect in the signal ratio, with a control signal flat, not every such curve was filed as active; the % refers to the signal ratio)
Outline: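 HRE-bla ME-180, 2500 cells/well, 0.5% dialyzed FBS medium; cpd titration, 17 h 37 degrees C; CCF4 2.5 h RT; Ex 405, Em 460/530 ratio -> %Activity, AC50.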

[12] = biological target: Ferritin light chain (Equus caballus) (UniProt P02791); assay: qHTS Validation Assay for Identification of Novel General Anesthetics (AID 2323); further: series mostly up to about 77 µM
Outline: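 Competitive displacement of profluorescent 1-aminoanthracene (1-AMA, 50% saturated solution in PBS) from 10 uM horse-spleen apoferritin. Compounds incubated 10 min at room temperature; fluorescence read at 380 nm excitation/535 nm emission, normalized to free 1-AMA and complex, fitted with four-parameter Hill equation.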

[13] = biological target: ATP-dependent DNA helicase Q1 (Homo sapiens) (UniProt P46063); assay: qHTS Validation Assay for Inhibitors of RecQ-Like Dna Helicase 1 (RECQ1) (AID 2353)
Outline: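 RECQ1T1 50 nM; forked duplex (20 bp + 30-nt ss tails) 200 nM, ATP 2 mM final; pH 8.0, 2 mM MgCl2, 2.5 ug/ml poly(dI-dC); 15 min compound preincubation; discontinuous kinetic read over 2 h at RT.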

[14] = biological target: RecQ-like DNA helicase BLM (Homo sapiens) (UniProt P54132); assay: qHTS Validation Assay for Inhibitors of Bloom's syndrome helicase (BLM) (AID 2364); further: potency means the concentration at half of the fitted maximal effect
Outline: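 BLM 50 nM in 25 mM Tris-HCl pH 8.0, 5 mM NaCl, 2 mM MgCl2, 1 mM DTT, 0.01% Tween-20, 2.5 ug/ml poly(dI-dC); 15 min cpd preinc, RT. Start: 200 nM forked DNA + 2 mM ATP (final). TAMRA read, 2 reads 2 h apart.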

[15] = Cytometric Cell-Based qHTS for Inhibitors of the mTORC1 Signaling Pathway in MEF (Tsc2-/-, p53-/-) Cells (AID 2660);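 further: Tsc2 and p53 null MEFs carrying empty vector with compound for 24 h; percent of cells above a phospho-rpS6 to PI ratio cutoff in each well; series mostly up to about 38 µM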
Outline: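 Cells are plated, treated with compound for 24 hrs at 37 degree Celsius, then fixed, blocked and immunostained for phospho-rpS6 Ser235/236. Propidium iodide counterstain follows. Per-well % positive cells is derived from the PI-normalized phospho-S6 signal.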

[16] = High Content Imaging Cell-Based qHTS for Inhibitors of the mTORC1 Signaling Pathway in MEF Cells (AID 2667); further: potency means the concentration at half of the fitted maximal effect
Outline: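 Fixed-cell imaging of phospho-S6 (Ser235/236, Alexa-488) after 24 hrs of compound treatment at 37 degree Celsius. Signal was normalized to Hoechst, and thresholds from the highest and lowest wells split cells into % active versus % non-active.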

[17] = Cytometry Cell-Based qHTS for Inhibitors of the mTORC1 Signaling Pathway in MEF cells (AID 2668);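 further: Tsc2-/- p53-/- mouse embryonic fibroblasts stably re-expressing wild-type Tsc2; percent cells positive for phospho-rpS6 Ser235/236 relative to propidium iodide stain; series mostly up to about 38 µM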
Outline: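 WT MEFs (Tsc2-/-, p53-/- stably re-expressing WT Tsc2) in DMEM + 10% FBS received compounds 24 hrs after plating, for 24 hrs at 37 degree Celsius. Fixed cells stained with Alexa-488 anti-phospho-rpS6 Ser235/236 and propidium iodide; laser-scanning cytometry read-out.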

[18] = Validation screen for small molecules that induce DNA re-replication in MCF 10A normal breast cells (AID 463097); further: nearly all actives have a fitted effect of over 60% in size
Outline: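 Readout: Hoechst nuclear fluorescence intensity, 405 ex / 500-530 em, by scanning plate imager; re-replication scored as increase in nuclei with elevated DNA content. Cells exposed to compound 48 hr, 37 C, 5% CO2 beforehand.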

[19] = High Content Imaging Cell-Based qHTS for Inhibitors of the mTORC1 Signaling Pathway in MEF (Tsc2-/-, p53-/-) Cells (AID 2666);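 further: percent of cells scored positive for phospho-rpS6 Ser235/236 immunostaining by imaging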; further: potency means the concentration at half of the fitted maximal effect
Outline: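 Inhibition of rpS6 phosphorylation is measured by immunofluorescence imaging in empty-vector Tsc2-/-, p53-/- mouse embryonic fibroblasts after 24 hrs compound exposure at 37 degree Celsius. Results are reported as % positive cells per well.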

[20] = qHTS Assay for Modulators of Human Peripheral Myelin Protein 22 (PMP22) Expression/Activity (AID 1967; active means well fitted curve in the direction sought with a large enough effect in the signal ratio; the % refers to the signal ratio)
Outline: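 MSC80 mouse Schwann cells stably carrying Pmp22 promoter–green click beetle luciferase plus EF-alpha–red luciferase control were dosed for 24h at 37 °C. Dual-colour luminescence was filter-overlap corrected; %Activity came from green/red ratio versus untreated cells.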

Sequence of ATP-dependent DNA helicase Q1 (Homo sapiens) (P46063 whole entry, looked up): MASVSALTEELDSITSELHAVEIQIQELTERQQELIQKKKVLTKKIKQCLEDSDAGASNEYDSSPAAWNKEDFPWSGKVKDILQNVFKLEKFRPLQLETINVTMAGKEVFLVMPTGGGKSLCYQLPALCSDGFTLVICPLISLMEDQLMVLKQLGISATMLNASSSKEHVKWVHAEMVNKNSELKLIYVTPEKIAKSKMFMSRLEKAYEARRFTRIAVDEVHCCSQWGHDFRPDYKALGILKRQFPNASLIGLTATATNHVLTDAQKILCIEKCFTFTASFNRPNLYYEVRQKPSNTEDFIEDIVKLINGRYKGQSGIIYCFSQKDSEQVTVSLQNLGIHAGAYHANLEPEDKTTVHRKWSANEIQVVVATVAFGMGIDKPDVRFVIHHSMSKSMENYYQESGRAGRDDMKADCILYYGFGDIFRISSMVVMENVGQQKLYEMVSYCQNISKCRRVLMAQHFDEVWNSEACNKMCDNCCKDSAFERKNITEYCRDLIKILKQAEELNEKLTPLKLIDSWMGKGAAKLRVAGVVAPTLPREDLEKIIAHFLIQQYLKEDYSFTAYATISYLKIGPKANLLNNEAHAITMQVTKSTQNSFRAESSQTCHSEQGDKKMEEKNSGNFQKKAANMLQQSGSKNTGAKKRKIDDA
Sequence of DNA repair nuclease/redox regulator APEX1 (Homo sapiens) (P27695 whole entry, looked up): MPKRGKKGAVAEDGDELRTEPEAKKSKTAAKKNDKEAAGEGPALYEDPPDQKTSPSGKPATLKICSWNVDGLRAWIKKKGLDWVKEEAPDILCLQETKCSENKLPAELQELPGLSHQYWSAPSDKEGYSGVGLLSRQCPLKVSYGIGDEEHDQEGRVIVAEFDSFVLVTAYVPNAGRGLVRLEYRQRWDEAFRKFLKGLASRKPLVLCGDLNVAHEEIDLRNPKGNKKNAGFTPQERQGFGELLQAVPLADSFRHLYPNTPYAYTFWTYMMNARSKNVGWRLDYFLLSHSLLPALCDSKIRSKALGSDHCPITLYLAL
Sequence of RecQ-like DNA helicase BLM (Homo sapiens) (P54132 whole entry, looked up): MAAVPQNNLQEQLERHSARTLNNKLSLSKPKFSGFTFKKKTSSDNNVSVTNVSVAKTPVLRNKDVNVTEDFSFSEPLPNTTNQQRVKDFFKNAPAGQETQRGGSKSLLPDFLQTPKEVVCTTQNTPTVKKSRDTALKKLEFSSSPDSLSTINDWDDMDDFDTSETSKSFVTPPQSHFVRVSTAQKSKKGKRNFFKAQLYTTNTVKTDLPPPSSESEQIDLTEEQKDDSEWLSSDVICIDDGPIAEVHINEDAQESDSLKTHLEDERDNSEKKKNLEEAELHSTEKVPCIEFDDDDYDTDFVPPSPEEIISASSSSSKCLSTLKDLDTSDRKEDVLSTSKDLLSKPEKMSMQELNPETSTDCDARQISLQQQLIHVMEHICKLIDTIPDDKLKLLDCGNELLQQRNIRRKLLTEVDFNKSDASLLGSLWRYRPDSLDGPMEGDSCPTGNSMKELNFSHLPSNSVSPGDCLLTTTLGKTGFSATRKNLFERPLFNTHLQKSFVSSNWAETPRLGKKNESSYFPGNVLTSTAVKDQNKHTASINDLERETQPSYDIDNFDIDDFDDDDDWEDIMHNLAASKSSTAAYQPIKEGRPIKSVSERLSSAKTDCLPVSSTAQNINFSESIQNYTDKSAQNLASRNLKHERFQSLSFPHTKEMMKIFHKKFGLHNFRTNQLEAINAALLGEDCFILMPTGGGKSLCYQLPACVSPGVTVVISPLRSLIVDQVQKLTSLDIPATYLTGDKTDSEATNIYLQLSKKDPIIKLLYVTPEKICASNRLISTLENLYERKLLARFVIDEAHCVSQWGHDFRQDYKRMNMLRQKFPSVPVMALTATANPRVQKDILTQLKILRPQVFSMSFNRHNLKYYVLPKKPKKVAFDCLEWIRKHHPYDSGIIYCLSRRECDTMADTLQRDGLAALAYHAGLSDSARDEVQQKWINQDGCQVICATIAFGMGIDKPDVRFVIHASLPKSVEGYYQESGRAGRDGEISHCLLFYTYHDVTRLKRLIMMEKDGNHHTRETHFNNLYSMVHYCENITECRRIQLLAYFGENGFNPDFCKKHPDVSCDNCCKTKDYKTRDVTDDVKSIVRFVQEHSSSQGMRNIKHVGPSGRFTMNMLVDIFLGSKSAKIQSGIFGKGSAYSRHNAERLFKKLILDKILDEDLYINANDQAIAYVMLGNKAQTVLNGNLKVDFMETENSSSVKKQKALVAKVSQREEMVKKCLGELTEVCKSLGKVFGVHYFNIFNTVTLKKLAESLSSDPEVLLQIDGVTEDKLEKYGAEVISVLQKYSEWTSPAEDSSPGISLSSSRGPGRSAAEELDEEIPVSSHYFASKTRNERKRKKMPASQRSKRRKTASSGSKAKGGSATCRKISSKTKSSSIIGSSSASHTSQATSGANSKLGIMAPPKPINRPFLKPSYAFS
Sequence of Ferritin light chain (Equus caballus) (P02791 2-175 limits assumed): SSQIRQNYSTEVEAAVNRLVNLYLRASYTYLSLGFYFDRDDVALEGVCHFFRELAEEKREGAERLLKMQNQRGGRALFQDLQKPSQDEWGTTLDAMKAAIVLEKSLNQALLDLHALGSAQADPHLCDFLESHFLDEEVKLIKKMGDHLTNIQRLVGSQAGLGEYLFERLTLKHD

SMILES	Potency [1]	Potency [2]	Potency [3]	Potency [4]	Potency [5]	Potency [6]	Potency [7]	Potency [8]	Potency [9]	Potency [10]	outcome [11]	Potency [12]	Potency [13]	Potency [14]	outcome [15]	Potency [16]	Potency [17]	Potency [18]	Potency [19]	Potency [20]
Cn1c(=O)c2c(ncn2C)n(C)c1=O	inactive	inactive	inactive	inactive	inactive	inactive	inactive	inactive	inactive	inactive	inactive	inactive	inactive	inactive	inactive	inactive	inactive	inactive		
Cc1cnc(C(=O)NCCc2ccc(S(=O)(=O)NC(=O)NC3CCCCC3)cc2)cn1	inactive	inactive	inactive	inactive	inactive	inactive	inactive	inactive		inactive			inactive		inactive	inactive	inactive	inactive		
CNCCCC12CCC(c3ccccc31)c1ccccc12	inactive	inactive	inactive	11.2 µM (active)	8.91 µM (active)	10 µM (active)		11.2 µM (active)	5.01 µM (active)			inactive	inactive	inactive		0.521 µM (active)		inactive	inactive	
CCOC(=O)Nc1ccc(NCc2ccc(F)cc2)nc1N	inactive	inactive	inactive	2.82 µM (active)	2.82 µM (active)	3.55 µM (active)	7.08 µM (active)	11.2 µM (active)	2 µM (active)	2.82 µM (active)		inactive	inactive	28.2 µM (active)	inactive	inactive	inactive		inactive	
NCCCCCC(=O)O	inactive	inactive	inactive	inactive	inactive	inactive	inactive	inactive	inactive	inactive		inactive		inactive	inactive	inactive	inactive	inactive	inactive	
CCOC(=O)C(C)(C)Oc1ccc(Cl)cc1	inactive	inactive	inactive	inactive	inactive	inactive	inactive	inactive	inactive	inactive			inactive	inactive	inactive	inactive	inactive	inactive	inactive	
Cn1cnc2c1c(=O)[nH]c(=O)n2C	inactive	inactive	inactive	inactive	inactive	inactive	inactive	inactive	inactive	inactive		inactive	inactive	inactive	inactive	inactive	inactive	inactive		
Clc1ccc(C(c2ccccc2Cl)C(Cl)Cl)cc1 (stereo not drawn)	inactive	inactive	inactive	inactive	inactive	inactive	inactive	inactive		inactive		inactive	inactive		inactive	inactive	inactive	inactive		
COc1nc(C)nc(Cl)c1NC1=NCCN1	inactive	inactive	inactive	inactive	inactive	inactive	inactive	inactive		inactive		inactive	inactive		inactive	inactive	inactive	inactive	inactive	
NCCc1cnc[nH]1	inactive	inactive	inactive	inactive	inactive	inactive	inactive	inactive	inactive	inactive		inactive	inactive		inactive	inactive	inactive	inactive		inactive
CN(C)CCCN1c2ccccc2CCc2ccc(Cl)cc21	inactive	inactive	inactive	5.01 µM (active)	5.01 µM (active)	10 µM (active)	11.2 µM (active)	7.94 µM (active)	5.01 µM (active)	10 µM (active)			inactive	inactive	inactive			inactive	inactive	
CC(CCc1ccc(O)cc1)NCCc1ccc(O)c(O)c1 (stereo not drawn)	inactive	inactive	inactive	12.6 µM (active)	12.6 µM (active)		14.1 µM (active)		10 µM (active)	12.6 µM (active)		inactive	inactive	inactive	inactive	inactive	inactive		inactive	
Fc1ccc([C@@H]2CCNC[C@H]2COc2ccc3c(c2)OCO3)cc1	inactive	inactive	inactive	5.62 µM (active)	5.01 µM (active)	7.08 µM (active)	12.6 µM (active)	11.2 µM (active)	3.55 µM (active)	7.08 µM (active)		inactive	inactive	inactive				inactive	2.93 µM (active)	
